Compound activity from PubChem BioAssay.
CCHF vOTU inh-1: CCHFV vOTU protease inhibitors, primary screen, biochemical, Pep-AMC substrate, fluorescence; inhibition, % at 11.5 µM; 370,000 tested, 0.55% active; Crimean-Congo hemorrhagic fever virus L polyprotein viral ovarian tumor (vOTU) protease …; further: 0% = vehicle wells with enzyme and 100% = no enzyme wells
Anthrax LF prot: Bacillus anthracis LF protease inhibitors, primary screen, biochemical, multiplex microsphere, MLPCN library. Lethal factor (Bacillus anthracis), P15917. multiplex microsphere protease cleavage assay. inhibition, % at 10 µM. 360,000 tested, 0.12% active. AID 588501, 2011; in the data active means inhibition above about 30%; inconclusive means no clear call, values can overlap the other calls; further: plate controls were buffer without enzyme for full effect and enzyme alone for no effect
SARS 3CLpro inh: SARS-CoV 3CLpro protease inhibitors, primary screen, biochemical, quenched FRET; Replicase polyprotein 1ab (Severe acute respiratory syndrome coronavirus), P0C6X7; recombinant SARS-CoV 3CLpro, quenched FRET peptide cleavage; inhibition, % at 6 µM; 290,000 tested, 0.14% active; in the data active means inhibition above about 12%
BoNT-F LC inh: BoNT/F light chain protease inhibitors, primary screen, biochemical, flow cytometry, MLPCN library; Botulinum neurotoxin type F light chain protease (Clostridium botulinum); Multiplex microsphere protease cleavage assay; inhibition, % at 10 µM; 360,000 tested, 0.22% active; AID 588497, 2011; in the data active means inhibition above about 35%, passing the limit was not always enough; inconclusive means no clear call, values can overlap the other calls; further: plate controls were buffer without enzyme for full effect and enzyme alone for no effect
Bead autofluor: compound fluorescence in toxin protease inhibitor counterscreen | compound autofluorescence counterscreen, microsphere flow cytometry; active compounds read high | fluorescence intensity (no concentration beside the values) | 360,000 tested, 3.1% active | AID 624483; in the data active means fluorescence intensity above about 16000; inconclusive means no clear call, values can overlap the other calls
BoNT-A LC inh2: BoNT/A light chain protease inhibitors, primary screen, biochemical, flow cytometry, MLPCN library. Botulinum neurotoxin type A light chain protease (Clostridium botulinum A str. ATCC 3502). 360,000 tested, 0.17% active. inhibition, % at 10 µM. AID 588499, 2011. multiplex microsphere protease substrate cleavage; in the data active means inhibition above about 30%; inconclusive means no clear call, values can overlap the other calls; further: plate controls were buffer without enzyme for full effect and enzyme alone for no effect
CCHF vOTU inh-2: CCHFV vOTU protease inhibitors, confirmation, biochemical, Pep-AMC substrate, fluorescence. Recombinant CCHFV vOTU. inhibition, % at 11.5 µM. 1,900 tested, 17% active. shares compounds with CCHF vOTU inh-1. AID 686976, 2013
An asterisk follows results filed as active; u = inconclusive; x = no result given; ! = a repeat was not active. Shown are actives, neighbours in structure and some others; about 3.9% of the full set was active somewhere. Unless noted, no stated cut-off is given here; in the data, active means inhibition above about 30%; inactive means the rest.

SMILES	CCHF vOTU inh-1	Anthrax LF prot	SARS 3CLpro inh	BoNT-F LC inh	Bead autofluor	BoNT-A LC inh2	CCHF vOTU inh-2
O=C(CC(CC(=O)c1ccccc1)c1ccccc1)c1ccccc1	12	16	3	-18	3836	1	x
Cc1nnc(N/N=C\c2ccc(-c3ccccc3[N+](=O)[O-])o2)n1N	101*	-2	4	22	2097	2	7
O=C(NCc1ccccc1)[C@H]1CCCN1C(=O)[C@H]1CCCN1C(=O)c1ccc(Cl)cc1	-9	x	x	x	x	x	x
COc1cccc(C(c2c(C)[nH]n(-c3ccccc3)c2=O)c2c(C)[nH]n(-c3ccccc3)c2=O)c1O	99*	-14	x	-18	5631	-6	-4
Cc1ccc(N2C(N)=C(C#N)C(c3cccnc3)C3=C2CCCC3=O)cc1 (centres undefined)	9	4	-4	-10	3455	0	x
COc1ccc(C)cc1S(=O)(=O)N(C)CC(=O)Nc1ccc2c(c1)OCO2	30*	2	-6	-5	10130	0	0
Cc1ccccc1C(=O)N[C@H](C(=O)N1CCC[C@H]1C(=O)NCCc1ccccc1Cl)c1ccccc1	-2	x	x	x	x	x	x
CN1CCCCC(NC(=O)c2ccc(C#N)cc2)C1=O (centres undefined)	-9	x	x	x	x	x	x
Oc1cc(Nc2ccccc2)cc2cccnc12	2	-12	x	-9	4657	-1	x
C[n+]1c(-c2ccccc2)c2cc(N)ccc2c2ccc(N)cc21	105*	-138	-7	-169	2539	-2	77*
CCOC(=O)/C(C#N)=C1/C=CN(Cc2ccccc2)C=N1	30*	-6	3	5	9778	0	-1
COc1ccc(OC)c2c1cc(C(=O)N[C@@H](Cc1ccccc1)C(=O)O)n2C	4	-15	1	-13	2993	-1	x
CCOCCOc1cc(NCc2ccccc2)c2ncn(C(C)C)c2c1	30*	6	x	9	4491	1	4
COc1cc(N)c2ncccc2c1OC	40*	0	x	-1	4036	0	3
O=c1cc(NCCCO)c2ccccc2o1	0	1	2	-7	10725	0	x
CC1Cc2nc(SCC(=O)NCc3ccco3)n(-c3ccccc3)c(=O)c2S1 (centres undefined)	30*	1	0	5	5180	0	0
CC1CCN(c2ccc(/C=N\Nc3nncn3N)cc2[N+](=O)[O-])CC1	88*	-5	-3	-21	2039	-1	12
COCCNc1nnc(SCC(=O)NNC(=O)c2ccccc2)s1	5	-2	1	-3	3999	1	x
COc1ccc(C2CC(=O)C(c3ccc(F)cc3)=CN2Cc2ccccc2)cc1 (centres undefined)	9	x	x	x	x	x	x
Cc1ccc(OCc2nnc(SCC(=O)c3ccc(-c4ccccc4)cc3)n2Cc2ccco2)cc1	13	x	x	x	x	x	x
Cc1ccc(S(=O)(=O)/N=C2/NC(=O)/C(=C/c3cc([N+](=O)[O-])ccc3O)S2)cc1	43*	1	7	1	5997	1	11
COn1c(C)c(C(C)=O)c2c3nonc3ccc21	31*	-1	4	0	4930	1	-3
C=C(C)CSc1nnc(-c2ccc(OC)c(OC)c2)n1N	-2	3	0	4	15658	3	x
COc1ccc2c(c1)Cc1sc(NC(=O)c3ccco3)nc1-2	105*	-3	-13	-6	3373	0	-6
CC1(C)CC(=O)N(CC(=O)N2CCN(Cc3ccccc3)CC2)c2ccccc2S1(=O)=O	-3	x	x	x	x	x	x
SMILES	CCHF vOTU inh-1	Anthrax LF prot	SARS 3CLpro inh	BoNT-F LC inh	Bead autofluor	BoNT-A LC inh2	CCHF vOTU inh-2
COc1ccc(NC(=O)COC(=O)c2cc(SC)ccc2Cl)c(OC)c1	30*	5	-9	0	9655	-1	-13
CCc1ccc(OCC(=O)NC(NC(=S)Nc2ccccc2C)C(Cl)(Cl)Cl)cc1 (centres undefined)	30*	-2	1	-2	2198	0	-24
CCOC(=O)N1CCN(C(=O)C[C@H]2C[C@@]3(C(=O)OC)C(=C[C@H](C(C)C)O[C@@H]3C3CC3)N(CCC3=CCCCC3)C2=O)CC1	18	x	x	x	x	x	x
O=C1C(Cl)=C(NC(=O)c2ccccc2)C(=O)C(Cl)=C1NC(=O)c1ccccc1	97*	-5	-4	-12	3660	3	-8
C=CCC[C@@H](Cc1ccc(F)cc1)C(=O)OC[C@@H](NC(=O)[C@@H](CC=C)CC(=O)N(CCO)Cc1ccccc1)c1ccccc1	34*	-6	x	10	3489	0	4
Cc1ccc(C=Nc2ccc(N(C)C)cc2)o1	33*	-21	4	-79	9565	0	-4
COCCn1c(C)cc(C(=O)COC(=O)CCS(=O)(=O)c2ccc(C)cc2)c1C	2	-5	x	-12	6959	-4	x
CCc1noc(C)c1C(=O)Nc1ccc(Cl)c(S(=O)(=O)N2CCCCC2)c1	32*	-2	x	6	5060	4	-9
O=S1(=O)c2ccc(N3CCCC3)cc2Oc2ccccc2CN1Cc1cn(Cc2cccc(F)c2)nn1	-3	x	x	x	x	x	x
CCOCCCNC1=C(Cl)C(=O)c2ccccc2C1=O	46*	-8	1	u	4720	0	60*
Cc1ccc(/C(C#N)=C\c2ccc(N3CCOCC3)o2)cc1	-14	-4	5	-11	10448	-2	x
Cc1ccc(S(=O)(=O)c2c(N)n(CCCN(C)C)c3nc4ccccc4nc23)cc1	-187	-17	2	u	3405	1	x
CCN(CC)CCN1C(=O)c2oc3ccc(F)cc3c(=O)c2C1c1ccncc1 (centres undefined)	1	-13	x	-10	5086	-1	x
O=C1C(Cc2ccccc2)Nc2ncnc(N3CCOCC3)c2N1Cc1ccc(Cl)cc1 (centres undefined)	31*!	-9	x	-3	3888	0	-18
O=C1C(=O)c2cccnc2-c2ncccc21	111*	0	x	-7	5831	-1	86*
C/C(=C\C(=O)c1cccnc1)Nc1ccc(O)cc1	95*	-3	1	-6	5639	0	-1
COC(=O)[C@]12C[C@H](CC(=O)NCC34CC5CC(CC(C5)C3)C4)C(=O)N(CCc3ccc(OC)c(OC)c3)C1=C[C@H](C(C)(C)C)O[C@@H]2C	21	x	x	x	x	x	x
